Experimental data taken from PubChem BioAssay.
Records with an inconclusive call do not appear. Active and inactive are the calls of the source.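 The calls were made as follows, unless noted: active = GFP signal, as percent of the solvent control, above the screen mean plus 3 SD, about 149; inconclusive = no reading because the compound's own fluorescence upset strain identification; inactive = the rest.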

What was measured:
[1] = yeast TOR pathway RPL19A-GFP modulators, primary screen, cell-based, S. cerevisiae, multiplex flow cytometry (AID 1862; in the data active = percent of DMSO control GFP below about 86%;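 also: lower values mimic rapamycin by blocking the RPL19A rise seen in DMSO cells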); details: S. cerevisiae RPL19A-GFP strain, flow cytometry fluorescence, 3 h; at 10 µM; stronger effect = lower value
[2] = modulators of MEP2-GFP levels in yeast, primary screen, S. cerevisiae, multiplex flow cytometry (AID 1867;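 active = GFP response, as percent of the DMSO control, above the screen-wide mean plus 3 SD, about 139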;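 also: median GFP channel fluorescence of barcode-gated MEP2-GFP cells measured by flow cytometry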); details: S. cerevisiae MEP2-GFP strain, 3 h, at 10 µM, stronger effect = higher value, 100% means same as DMSO wells
[3] = modulators of CIT2-GFP expression in yeast, primary screen, S. cerevisiae, GFP fusion, multiplex flow cytometry (AID 1870;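 active = percent response above a set limit, the screen-wide mean plus 3 SD, cut at about 130% in these data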;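 also: barcoded CIT2-GFP strain pooled with four other GFP strains with rapamycin as positive control; median GFP fluorescence per well over plate mean of DMSO wells so 100% = DMSO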); details: 3 h, at 10 µM, stronger effect = higher value
[4] = modulators of LAP4-GFP expression in yeast, primary screen, S. cerevisiae, multiplex flow cytometry (AID 1873); details: 3 h, at 10 µM, stronger effect = higher value
[5] = modulators of AGP1-GFP expression in yeast TOR pathway, primary screen, cell-based, multiplex flow cytometry, S. cerevisiae (AID 1887;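 active = GFP signal above the screen-wide mean plus 3 SD, that is over about 124.5% of the solvent control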;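 also: AGP1-GFP fusion strain of S. cerevisiae within a five-strain barcoded multiplex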); details: 3 h, at 10 µM, stronger effect = higher value
[6] = inhibitors of CD8+ T cell-vesicle binding, pilot screen, LFA-1/ICAM-1 modulator project, MLPCN validation set, flow cytometry (AID 2523;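 active = response below a set limit, under 55% cells CD8-positive and vesicle-bound, and CD8 cells' 90th-percentile brightness under 279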;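 as to vesicle binding response: mean PE anti-B7-1 fluorescence of CD8+ cells relative to row control; 100% = QL9-loaded vesicles with DMSO vehicle in the same plate row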); details: 2C mouse CD8+ T cells, at 7 µM, stronger effect = lower value; double positive events: measured here: CD8+/vesicle+ event percentage
[7] = biological target: Integrin beta-1 (Homo sapiens) + Integrin alpha-4 (Homo sapiens) (UniProt P13612+P05556); test: inhibition of HUTS-21 binding to VLA-4, pilot screen, VLA-4 allosteric modulator project, U937 cells, HUTS-21 mAb, flow cytometry, validation set (AID 2674;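 active = inhibition above 50%, about 3 SD of the validation set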;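 also: antibody binding induced by the VLA-4 ligand LDV present at three times its Kd; 0% = LDV ligand with antibody and no compound and 100% = antibody without LDV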); details: HUTS-21 LIBS mAb binding, at 6.7 µM, stronger effect = higher value, binding induced by LDV ligand
[8] = superoxide lowering in aged yeast cells, pilot screen, validation compound set (AID 2706;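 active = superoxide response below 65% of plate, a cut near 3 SD across the whole screen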;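 also: yeast exposed to compound for one week at 30 degrees C before staining; 100% = mean of all compound wells on the same plate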); details: S. cerevisiae aging, superoxide DHE fluorescence; at 10 µM; stronger effect = lower value
[9] = biological target: Beta-adrenergic receptor kinase 1 (Homo sapiens) (UniProt P25098); test: GRK2 binders displacing RNA aptamer, biochemical, validation, human GRK2, bead flow cytometry (AID 488806;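 active = aptamer binding inhibition above 30%, about 3 SD of noise from non-fluorescent compounds; inactive = inhibition at or below 30%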); details: bead-bound GRK2, FAM-aptamer displacement, at 10 µM, stronger effect = higher value
[10] = biological target: Beta-2 adrenergic receptor (Homo sapiens) (UniProt P07550); test: beta2AR agonists driving receptor internalization, pilot screen, cell-based, FAP fluorogen, flow cytometry, validation set (AID 504459;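 active = percent response above 42, roughly 3 SD of non-fluorescent test compounds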;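 also: agonist-driven loss of surface beta2AR via internalization measured by FAP dye flow cytometry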); details: Am2.2-beta2AR cells, FAP surface receptor flow cytometry; at 10 µM; stronger effect = higher value
[11] = biological target: AP-2 complex subunit beta (Homo sapiens) (UniProt P63010); test: inhibitors of arrestin peptide binding to AP2, pilot screen, biochemical, validation set, GST-AP2 beads, flow cytometry (AID 504541;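 active = inhibition above 54%, about 3 SD of non-fluorescent compounds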;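 also: AP2 carries R879A mutation and is captured from E. coli lysate; bead-bound FITC arrestin peptide fluorescence measuring arrestin peptide binding to AP2; 0% = DMSO wells and 100% = excess unlabeled arrestin peptide control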); details: FITC arrestin peptide, at 10 µM, stronger effect = higher value, AP2 beta2 appendage fragment, R879A mutant
[12] = yeast V-ATPase proton transport modulators, S. cerevisiae, pHLuorin, HTS validation (AID 504600; in the data active = response above about 15%;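 also: plate controls were DMSO for no effect and reference compound for full effect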); details: S. cerevisiae pHLuorin cytosolic pH, at 10 µM, stronger effect = higher value
[13] = tested on: anti-desmoglein-3 scFv antibody binding to human DSG3; test: inhibitors of anti-DSG3 scFv binding to DSG3, pilot screen, biochemical, validation compound set, bead-based, flow cytometry (AID 588368;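 active = binding below the plate cutoff, the plate median minus 3 SD, with a reading above zero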;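 also: signal is the median channel fluorescence of bead-bound GFP antibody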); details: Protein G beads, DSG3-Fc, scFv-GFP binding, at 10 µM, stronger effect = lower value
[14] = inhibitors of fungal efflux pumps CDR1, CDR2, MDR1, pilot screen, validation compound set, multiplex, phenotypic (AID 588506;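 active = efflux inhibition above 0.42, the validation set average plus 4 SD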;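 also: Nile Red retained in cells so higher fluorescence means more efflux inhibition; 0 = negative control wells and 1 = enniatin B 25 µM full block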); details: S. cerevisiae pump-expressing triplex, Nile Red efflux flow cytometry; at 10 µM; stronger effect = higher value; the pumps come from Candida albicans
[15] = biological target: ATP-binding cassette sub-family B member 6 (Homo sapiens) (UniProt Q9NP58); test: ABCB6 transporter inhibitors, pilot screen, K562-ABCB6 cells, flow cytometry, validation set (AID 588550;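 active = inhibition above the screen-wide mean plus 3 SD, about 51%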;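 also: 0% = DMSO wells and 100% = benzethonium chloride 70 µM positive control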); details: K562-ABCB6 porphyrin accumulation, 1 h, at 10 µM, stronger effect = higher value
[16] = promoters of myeloid differentiation in arrested cells, primary screen, cell-based, GFP/MAC1 double positive, flow cytometry, validation set (AID 588685;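 active = differentiation response of at least 50%, scaled between solvent and reference control, from cells with both markers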;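 also: compound exposure lasts four days before antibody staining and flow analysis; 0% = DMSO wells and 100% = 5 µM fulvestrant positive control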); details: ER-HoxA9 marrow cells, stronger effect = higher value, normalized: vehicle 0, fulvestrant 100

ATP-binding cassette sub-family B member 6 (Homo sapiens), sequence (Q9NP58 whole entry, looked up): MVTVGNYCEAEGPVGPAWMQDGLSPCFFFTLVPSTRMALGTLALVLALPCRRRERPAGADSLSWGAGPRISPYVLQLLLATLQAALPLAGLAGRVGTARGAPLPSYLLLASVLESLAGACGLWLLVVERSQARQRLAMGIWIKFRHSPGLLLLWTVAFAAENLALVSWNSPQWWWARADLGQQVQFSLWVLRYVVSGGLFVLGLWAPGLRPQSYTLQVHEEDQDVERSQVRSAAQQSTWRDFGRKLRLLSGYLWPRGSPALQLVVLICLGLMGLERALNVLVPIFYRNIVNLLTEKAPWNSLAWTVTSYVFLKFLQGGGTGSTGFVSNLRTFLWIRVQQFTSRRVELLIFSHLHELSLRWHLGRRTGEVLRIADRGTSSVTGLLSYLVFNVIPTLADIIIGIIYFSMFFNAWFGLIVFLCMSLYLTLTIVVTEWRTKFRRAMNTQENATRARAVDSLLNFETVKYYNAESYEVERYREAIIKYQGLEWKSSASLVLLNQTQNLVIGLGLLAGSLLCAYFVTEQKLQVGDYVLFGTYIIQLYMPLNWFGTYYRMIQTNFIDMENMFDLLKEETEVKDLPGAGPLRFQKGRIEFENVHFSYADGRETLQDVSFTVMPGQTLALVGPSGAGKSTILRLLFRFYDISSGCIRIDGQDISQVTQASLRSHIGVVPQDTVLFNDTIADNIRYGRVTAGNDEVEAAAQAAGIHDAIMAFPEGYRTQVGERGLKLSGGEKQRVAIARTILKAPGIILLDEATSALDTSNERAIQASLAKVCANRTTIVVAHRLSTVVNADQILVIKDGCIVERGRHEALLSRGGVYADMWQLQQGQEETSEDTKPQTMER
Beta-2 adrenergic receptor (Homo sapiens), sequence (P07550 whole entry, looked up): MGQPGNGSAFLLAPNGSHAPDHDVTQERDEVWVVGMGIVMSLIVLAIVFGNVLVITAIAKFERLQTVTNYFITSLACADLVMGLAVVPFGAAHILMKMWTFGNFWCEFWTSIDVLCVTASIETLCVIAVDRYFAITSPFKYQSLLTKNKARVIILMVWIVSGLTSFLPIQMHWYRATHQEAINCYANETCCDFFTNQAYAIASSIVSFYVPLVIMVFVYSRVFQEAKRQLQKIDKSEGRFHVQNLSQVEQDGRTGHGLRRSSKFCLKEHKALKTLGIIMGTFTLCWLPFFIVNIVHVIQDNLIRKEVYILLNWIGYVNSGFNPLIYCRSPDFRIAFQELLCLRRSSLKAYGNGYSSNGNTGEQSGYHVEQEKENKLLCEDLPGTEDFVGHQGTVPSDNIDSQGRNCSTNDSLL
Integrin beta-1 (Homo sapiens) + Integrin alpha-4 (Homo sapiens), sequence (P05556 whole entry, looked up): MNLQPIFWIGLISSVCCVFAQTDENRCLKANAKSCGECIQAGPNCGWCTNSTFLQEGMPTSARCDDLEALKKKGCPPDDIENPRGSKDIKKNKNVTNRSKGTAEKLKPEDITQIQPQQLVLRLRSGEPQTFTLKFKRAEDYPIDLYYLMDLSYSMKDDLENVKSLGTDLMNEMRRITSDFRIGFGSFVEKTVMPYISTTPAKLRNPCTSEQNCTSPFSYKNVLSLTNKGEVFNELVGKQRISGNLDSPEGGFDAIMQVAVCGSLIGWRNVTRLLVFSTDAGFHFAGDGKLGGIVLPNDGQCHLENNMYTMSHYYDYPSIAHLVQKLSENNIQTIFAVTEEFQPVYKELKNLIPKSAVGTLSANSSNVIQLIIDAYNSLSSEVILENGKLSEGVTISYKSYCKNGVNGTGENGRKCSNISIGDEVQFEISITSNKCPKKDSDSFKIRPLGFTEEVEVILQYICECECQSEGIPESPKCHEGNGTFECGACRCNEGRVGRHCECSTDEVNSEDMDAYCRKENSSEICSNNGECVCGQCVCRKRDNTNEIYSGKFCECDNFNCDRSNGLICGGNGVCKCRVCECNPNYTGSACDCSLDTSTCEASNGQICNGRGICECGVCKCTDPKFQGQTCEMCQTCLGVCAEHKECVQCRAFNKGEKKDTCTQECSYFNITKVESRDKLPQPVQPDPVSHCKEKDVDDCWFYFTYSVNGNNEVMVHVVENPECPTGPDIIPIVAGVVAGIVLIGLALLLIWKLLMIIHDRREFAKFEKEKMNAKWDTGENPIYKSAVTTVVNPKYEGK
Integrin beta-1 (Homo sapiens) + Integrin alpha-4 (Homo sapiens), sequence (P13612 whole entry, looked up): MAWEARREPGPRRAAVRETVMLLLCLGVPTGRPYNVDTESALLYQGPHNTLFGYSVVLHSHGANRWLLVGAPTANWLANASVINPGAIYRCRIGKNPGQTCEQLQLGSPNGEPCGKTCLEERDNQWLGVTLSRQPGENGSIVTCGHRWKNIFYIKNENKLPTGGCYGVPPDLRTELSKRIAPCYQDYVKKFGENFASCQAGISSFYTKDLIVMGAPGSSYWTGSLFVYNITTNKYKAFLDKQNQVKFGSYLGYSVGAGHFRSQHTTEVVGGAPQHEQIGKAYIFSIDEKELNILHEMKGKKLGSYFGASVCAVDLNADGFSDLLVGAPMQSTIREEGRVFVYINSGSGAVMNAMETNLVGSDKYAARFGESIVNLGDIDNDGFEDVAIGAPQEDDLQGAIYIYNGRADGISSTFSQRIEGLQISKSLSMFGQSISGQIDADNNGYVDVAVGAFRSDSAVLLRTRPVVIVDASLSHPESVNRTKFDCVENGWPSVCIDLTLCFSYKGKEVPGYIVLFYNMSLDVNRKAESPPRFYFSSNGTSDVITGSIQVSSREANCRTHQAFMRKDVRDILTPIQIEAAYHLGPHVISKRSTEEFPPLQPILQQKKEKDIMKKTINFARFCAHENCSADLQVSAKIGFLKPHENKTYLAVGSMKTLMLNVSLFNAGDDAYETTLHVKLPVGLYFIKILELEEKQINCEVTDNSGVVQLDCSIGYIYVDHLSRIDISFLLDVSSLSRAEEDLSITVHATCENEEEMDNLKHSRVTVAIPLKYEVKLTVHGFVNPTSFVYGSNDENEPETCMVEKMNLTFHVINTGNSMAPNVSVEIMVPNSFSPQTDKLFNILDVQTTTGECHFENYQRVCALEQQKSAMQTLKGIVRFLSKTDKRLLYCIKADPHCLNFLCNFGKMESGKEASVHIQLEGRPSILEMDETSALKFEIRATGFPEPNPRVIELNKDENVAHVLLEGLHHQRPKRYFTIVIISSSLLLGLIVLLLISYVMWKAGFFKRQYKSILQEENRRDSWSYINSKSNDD
AP-2 complex subunit beta (Homo sapiens), sequence (P63010 whole entry, looked up, the tested form may be a part, one chain of several): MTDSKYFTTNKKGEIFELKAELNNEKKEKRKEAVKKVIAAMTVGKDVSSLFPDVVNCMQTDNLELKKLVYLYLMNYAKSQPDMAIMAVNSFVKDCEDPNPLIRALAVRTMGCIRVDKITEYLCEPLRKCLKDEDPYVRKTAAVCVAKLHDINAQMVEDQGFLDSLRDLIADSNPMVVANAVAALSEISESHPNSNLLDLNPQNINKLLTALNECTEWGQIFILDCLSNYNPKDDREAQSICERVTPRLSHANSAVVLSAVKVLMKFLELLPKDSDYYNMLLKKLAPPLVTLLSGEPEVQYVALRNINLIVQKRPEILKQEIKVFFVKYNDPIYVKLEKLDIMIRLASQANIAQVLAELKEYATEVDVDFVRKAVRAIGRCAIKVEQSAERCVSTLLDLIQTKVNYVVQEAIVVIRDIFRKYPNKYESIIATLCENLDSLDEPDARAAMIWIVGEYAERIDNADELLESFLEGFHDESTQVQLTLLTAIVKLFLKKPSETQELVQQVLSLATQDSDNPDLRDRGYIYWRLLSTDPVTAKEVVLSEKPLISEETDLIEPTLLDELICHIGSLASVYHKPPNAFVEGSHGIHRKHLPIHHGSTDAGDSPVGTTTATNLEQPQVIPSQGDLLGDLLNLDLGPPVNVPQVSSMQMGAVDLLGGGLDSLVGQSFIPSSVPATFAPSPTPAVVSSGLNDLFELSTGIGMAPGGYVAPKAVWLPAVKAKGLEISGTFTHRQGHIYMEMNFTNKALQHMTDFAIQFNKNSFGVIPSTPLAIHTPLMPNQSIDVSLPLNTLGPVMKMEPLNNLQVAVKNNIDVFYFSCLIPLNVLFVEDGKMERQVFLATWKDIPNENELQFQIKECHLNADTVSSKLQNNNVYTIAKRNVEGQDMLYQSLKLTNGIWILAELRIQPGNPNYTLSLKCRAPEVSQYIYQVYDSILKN
Beta-adrenergic receptor kinase 1 (Homo sapiens), sequence (P25098 whole entry, looked up): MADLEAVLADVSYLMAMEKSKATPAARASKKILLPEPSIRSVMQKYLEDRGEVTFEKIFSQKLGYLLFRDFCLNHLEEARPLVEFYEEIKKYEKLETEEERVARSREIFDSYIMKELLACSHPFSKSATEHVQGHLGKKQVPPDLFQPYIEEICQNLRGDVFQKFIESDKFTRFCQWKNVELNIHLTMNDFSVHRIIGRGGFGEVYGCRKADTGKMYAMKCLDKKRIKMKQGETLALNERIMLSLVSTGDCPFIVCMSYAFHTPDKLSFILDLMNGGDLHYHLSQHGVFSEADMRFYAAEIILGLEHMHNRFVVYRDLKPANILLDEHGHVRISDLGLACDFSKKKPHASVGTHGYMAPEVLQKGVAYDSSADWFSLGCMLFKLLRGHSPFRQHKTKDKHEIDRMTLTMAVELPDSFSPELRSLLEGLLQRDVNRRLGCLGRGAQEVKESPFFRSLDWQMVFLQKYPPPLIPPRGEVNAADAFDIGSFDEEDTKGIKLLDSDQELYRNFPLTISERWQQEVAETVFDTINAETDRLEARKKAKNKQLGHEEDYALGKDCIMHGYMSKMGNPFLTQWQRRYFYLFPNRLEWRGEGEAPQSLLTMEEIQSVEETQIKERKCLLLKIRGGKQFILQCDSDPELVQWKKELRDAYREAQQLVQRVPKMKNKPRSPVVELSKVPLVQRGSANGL

O=C(NCCNc1ccc(Cl)cc1[N+](=O)[O-])c1cccnc1
57.5%: double positive events [6]
inactive: percent of DMSO control GFP [1] 100% | GFP response vs DMSO [2] 102% | percent response of DMSO control [3] 102% | GFP response vs DMSO [4] 106% | GFP response, % of DMSO [5] 98.9% | vesicle binding response [6] 13.3% | inhibition [7] 5.41% | superoxide response (% of plate) [8] 102% | aptamer binding inhibition [9] -6% | response [10] -6.88% | inhibition [11] 20% | response [12] 0.22% | binding (% of control) [13] 100% | efflux inhibition (fraction of control) [14] -0.22 | inhibition [15] 4% | differentiation response [16] 8.02%

O=C(O)[C@@H](O)c1ccccc1
62%: double positive events [6]
inactive: percent of DMSO control GFP [1] 102% | GFP response vs DMSO [2] 106% | percent response of DMSO control [3] 102% | GFP response vs DMSO [4] 121% | GFP response, % of DMSO [5] 120% | vesicle binding response [6] 168% | inhibition [7] 16.8% | superoxide response (% of plate) [8] 97% | aptamer binding inhibition [9] 3% | response [10] -22.9% | inhibition [11] 10.1% | response [12] -0.22% | binding (% of control) [13] 106% | efflux inhibition (fraction of control) [14] -0.04 | inhibition [15] 3% | differentiation response [16] -11.9%

O=C(N/N=C/c1ccc([N+](=O)[O-])o1)c1ccc(O)cc1
inactive: percent of DMSO control GFP [1] 103% | GFP response vs DMSO [2] 118% | percent response of DMSO control [3] 112% | GFP response vs DMSO [4] 77.6% | GFP response, % of DMSO [5] 97.5% | vesicle binding response [6] 209% | inhibition [7] -21.7% | superoxide response (% of plate) [8] 136% | aptamer binding inhibition [9] -1% | response [10] -5.96% | inhibition [11] -8.31% | response [12] 4% | binding (% of control) [13] 110% | efflux inhibition (fraction of control) [14] 0.12 | inhibition [15] 8% | differentiation response [16] 14.7%
47.6%: double positive events [6]

CC1(C)c2ccccc2N2CC(=O)NC21/C=C/c1ccco1 (stereo not drawn)
inactive: percent of DMSO control GFP [1] 101% | GFP response vs DMSO [2] 113% | percent response of DMSO control [3] 110% | GFP response vs DMSO [4] 100% | GFP response, % of DMSO [5] 96.2% | vesicle binding response [6] 87.6% | inhibition [7] -23.9% | superoxide response (% of plate) [8] 109% | aptamer binding inhibition [9] 0% | response [10] 5.81% | inhibition [11] -7.94% | response [12] -1.22% | binding (% of control) [13] 107% | efflux inhibition (fraction of control) [14] -0.16 | inhibition [15] -36% | differentiation response [16] -3.11%
64.1%: double positive events [6]

CCCCC[C@H](O)/C=C/C1=C(CCCCCCC(=O)O)C(=O)CC1
56.3%: double positive events [6]
active: response [12] 31%
inactive: percent of DMSO control GFP [1] 105% | GFP response vs DMSO [2] 106% | percent response of DMSO control [3] 101% | GFP response vs DMSO [4] 95.9% | GFP response, % of DMSO [5] 103% | vesicle binding response [6] 98.4% | inhibition [7] -9.13% | superoxide response (% of plate) [8] 99.9% | aptamer binding inhibition [9] 4% | response [10] 2.65% | inhibition [11] 1.77% | binding (% of control) [13] 101% | efflux inhibition (fraction of control) [14] 0.125 | inhibition [15] 3% | differentiation response [16] -8.96%

Cc1cccc2c(=O)n3c(nc12)CCCCC3
57%: double positive events [6]
inactive: percent of DMSO control GFP [1] 99.3% | GFP response vs DMSO [2] 101% | percent response of DMSO control [3] 97.6% | GFP response vs DMSO [4] 119% | GFP response, % of DMSO [5] 104% | vesicle binding response [6] 172% | inhibition [7] -14.5% | superoxide response (% of plate) [8] 105% | aptamer binding inhibition [9] -3% | response [10] -4.11% | inhibition [11] -3.62% | response [12] 0.7% | binding (% of control) [13] 105% | efflux inhibition (fraction of control) [14] -0.41 | inhibition [15] 2% | differentiation response [16] 36.4%

OCC1CCN(Cc2cn(Cc3ccccc3)nc2-c2cc3ccccc3o2)CC1
60.9%: double positive events [6]
inactive: percent of DMSO control GFP [1] 106% | GFP response vs DMSO [2] 97.2% | percent response of DMSO control [3] 97.8% | GFP response vs DMSO [4] 79.5% | GFP response, % of DMSO [5] 102% | vesicle binding response [6] 203% | inhibition [7] 18.2% | superoxide response (% of plate) [8] 99.1% | aptamer binding inhibition [9] -3% | response [10] 21% | inhibition [11] 5.6% | response [12] -6.29% | binding (% of control) [13] 98.5% | inhibition [15] 20% | differentiation response [16] 10%
active: efflux inhibition (fraction of control) [14] 0.52

CC12CCC(C(=O)NCc3ccc4c(c3)OCO4)(CC1=O)C2(C)C (stereo not drawn)
inactive: percent of DMSO control GFP [1] 100% | GFP response vs DMSO [2] 98.6% | percent response of DMSO control [3] 103% | GFP response vs DMSO [4] 102% | GFP response, % of DMSO [5] 107% | vesicle binding response [6] 252% | inhibition [7] 0.59% | superoxide response (% of plate) [8] 113% | aptamer binding inhibition [9] 0% | response [10] -30.8% | inhibition [11] 4.11% | response [12] -1.56% | binding (% of control) [13] 105% | efflux inhibition (fraction of control) [14] 0.08 | inhibition [15] 6% | differentiation response [16] -1.05%
60.9%: double positive events [6]

Cn1c([N+](=O)[O-])cnc1COC(N)=O
inactive: percent of DMSO control GFP [1] 92.8% | GFP response vs DMSO [2] 136% | percent response of DMSO control [3] 103% | GFP response vs DMSO [4] 83.6% | GFP response, % of DMSO [5] 88.9% | vesicle binding response [6] 157% | inhibition [7] 8.4% | superoxide response (% of plate) [8] 98.7% | aptamer binding inhibition [9] 4% | response [10] 5.28% | inhibition [11] -5.93% | response [12] -3.52% | binding (% of control) [13] 105% | efflux inhibition (fraction of control) [14] -0.35 | inhibition [15] 11% | differentiation response [16] -3.28%
62.7%: double positive events [6]
